In all, about 87,000 compounds went through this assay and about 360 (0.41%) were called active. No stated cut-off is given here; in the data, active means cytotoxicity above about 50%; inactive means the rest. The entries come from a sample that favours actives as a whole.

In PubChem BioAssay AID620 (Sanford-Burnham Center for Chemical Genomics, 2007) one finds cytotoxicity data, which are given here for 61 molecules.

This test can be described thus: HT1080 cell viability loss – fluorescence readout (AID 620).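 Further: cells exposed to compound overnight then 4 h with Alamar Blue; 0% = vehicle DMSO and 100% = killing control.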 Particulars: at 10 µM, active compounds read high.
`CCCCn1c(N)c(N(CC)C(=O)c2ccc3c(c2)S(=O)(=O)c2ccccc2C3=O)c(=O)[nH]c1=O`: the cytotoxicity is -1.2% (inactive).
As for `N#CC1=C(c2ccccc2)N=P(N2CCOCC2)(N2CCOCC2)N=C1N1CCOCC1`, the cytotoxicity was -10.4% (inactive).
As for `C/C=C(\CS(=O)(=O)c1ccccc1)S(=O)(=O)c1ccccc1`, the figure is -9.9% (inactive).
With `COc1cc(C2C(C#N)=C(C)NC3=C2C(=O)CC(C)(C)C3)cc(OC)c1O` (stereo unspecified), the cytotoxicity was -2.1% (inactive).
Turning to `Cc1ccc2[nH]c(=O)c(-c3nc4ccccn4c3NCc3ccco3)cc2c1`, the cytotoxicity was -4.4% (inactive).
As for `CCN(CC)c1nc(N)nc(NS(=O)(=O)c2ccc(Cl)cc2)n1`, the figure is 51.4% (active); as for `O=S(=O)(c1ccc(S(=O)(=O)N2CCCC2)cc1)N1CCCCCC1`, 1.4% (inactive).
As for `COc1ccc(N2CC(O)=C(c3nc4ccccc4s3)C2=N)c(OC)c1`, the figure is -0.1% (inactive); as for `COc1ccc(C(=O)c2ccc(OC)c(OC)c2)cc1OC`, 14.8% (inactive).
On to `CC(C)(C)c1cc(NCCCn2ccnc2)n2ncc(-c3ccc(Cl)cc3)c2n1`, for which the cytotoxicity is -4.9% (inactive).
In the case of `Clc1ccccc1-c1nnc2sc(-c3ccncc3)nn12`, the cytotoxicity is -1.3% (inactive).
The same measure for `COc1ccc(S(=O)(=O)Nc2cc3c(C(C)=O)c(C)oc3c3ccccc23)cc1`: 62.6% (active).
On to `CN1CCN(Cc2cc(COCc3ccccc3)c3cccnc3c2O)CC1`, for which the cytotoxicity was 43.1% (inactive).
With `NS(=O)(=O)c1ccc(Nc2nc(-c3ccc4ccccc4c3)cs2)cc1`, the cytotoxicity was -2.9% (inactive).
For `Cc1nn(-c2ccccc2)c(C)c1C(=O)OCC(=O)NCc1ccco1`, the cytotoxicity was -6.6% (inactive).
Take `Cc1c(C(=O)OCCOC(C)C)[nH]c2c1C(=O)CC(c1ccco1)C2` (stereo unspecified): the cytotoxicity is 66.2% (active).
The same measure for `COc1ccccc1C1CC(=O)Nc2cc3c(cc21)OCCO3` (stereo unspecified): 52.2% (active).
Turning to `Cc1c(C(=O)OCC2CCCO2)[nH]c2c1C(=O)CC(c1ccco1)C2` (stereo unspecified), the cytotoxicity is 52.9% (active).
As for `Cc1nc2c(sc3nc4c(cc32)COC(C)(C)C4)c(=O)n1CC(=O)NCc1ccco1`, the cytotoxicity is 55.6% (active).
Regarding `COC(=O)c1ccccc1S(=O)(=O)C(C)(C)C`, the cytotoxicity is 7.6% (inactive).
Regarding `COc1ccc(C(=O)N2CCN(c3cccc(Cl)c3)CC2)c(OC)c1`, the cytotoxicity was 15.6% (inactive).
For `CCOC(=O)c1c(NC(=O)CN(C)C)sc(C(=O)N(CC)CC)c1C`, the cytotoxicity is 25.3% (inactive).
In the case of `Cc1cc(=O)oc2cc(OCC3CC(c4ccccc4Cl)=NO3)ccc12` (stereo unspecified), the cytotoxicity was 63.5% (active).
The same measure for `COC(F)(C(=O)Nc1ccc2c(c1)C(=O)NC2=O)C(F)(F)F` (stereo unspecified): 0.1% (inactive); for `COc1ccc(NC(=O)c2cc(-c3ccccc3OC)on2)cc1`: 38.4% (inactive); for `Cn1c(=O)[nH]c2sc3c(c2c1=O)CC(C)(C)OC3`: 27.1% (inactive).
The same measure for `COc1ccc(CCn2nnnc2C(C(C)C)N2CCC(C(N)=O)CC2)cc1OC` (stereo unspecified): 6% (inactive); for `COc1ccc(C(C)=O)cc1COC(=O)c1c(C)noc1C`: 14% (inactive).
As to `c1ccc(OCCOCCN2CCOCC2)cc1`, the cytotoxicity was -2.8% (inactive).
For `CCc1c(C)nc2ncnn2c1NCCc1ccccc1`, the cytotoxicity is -9.2% (inactive).
As for `COc1cc(NS(=O)(=O)c2cc(C)ccc2OC)c(OC)cc1Cl`, the figure is -2.6% (inactive); as for `CCn1c(SCc2ccccc2)nnc1-c1ccc(S(=O)(=O)N2CCCCC2)cc1`, -8.1% (inactive); as for `CCSc1nnc(NC(=O)COc2ccccc2)s1`, -5% (inactive).
With `CCOC(=O)c1nc(N)c(=O)n(-c2ccc(C)cc2)n1`, the cytotoxicity is 5.9% (inactive).
For `CC(C)(C)C1(c2ccccc2)NC(=O)N(CC(=O)N2CCOCC2)C1=O` (stereo unspecified), the cytotoxicity was 2.6% (inactive).
As to `Cc1cccc(Nc2nn3c(=O)c4ccccc4nc3s2)c1`, the cytotoxicity was 6.1% (inactive).
`COc1cc(C(=O)Nc2nc3ccccc3[nH]2)cc(OC)c1OC`: the cytotoxicity was -3.2% (inactive).
As for `CC(=O)c1cn(CC(=O)Nc2ccccc2C)c2ccccc12`, the figure is -1.9% (inactive); as for `CCCC(C)C1C(C#N)=C(N)Oc2cc(C)oc(=O)c21` (stereo unspecified), 0.8% (inactive).
Take `COc1cccc(Oc2cn[nH]c2-c2ccc(O)cc2O)c1`: the cytotoxicity was 55.2% (active).
`CCOC(=O)N1CCN(C(=O)c2cccn3c(=O)c4sccc4nc23)CC1`: the cytotoxicity was -2.4% (inactive).
Regarding `O=c1ccc(Cc2ccccn2)n[nH]1`, the cytotoxicity was -6.4% (inactive).
For the molecule `O=C(OCn1ncc(Br)c(Br)c1=O)c1ccc(F)cc1`, the cytotoxicity was 95.8% (active).
On to `CCOc1ccccc1NC(=O)CSc1nnnn1-c1ccccc1`, for which the cytotoxicity was 7.2% (inactive).
For the molecule `COc1ccc(C2=Nn3c(nnc3-c3ccccc3)SC2)cc1OC`, the cytotoxicity is 11.6% (inactive).
As to `CCOC(=O)N1CCN(S(=O)(=O)c2ccc(OCC)c(C)c2)CC1`, the cytotoxicity is 4.4% (inactive).
As for `COc1ccc(NC(=O)c2ccco2)c(NC(=O)Cc2cccs2)c1`, the figure is -0.8% (inactive); as for `O=c1c2ccccc2nnn1CSc1nc2ccccc2c(=O)n1Cc1ccco1`, -4.3% (inactive).
In the case of `CCCOc1ccccc1C1CC(=O)NC2=C1C(=O)CCC2` (stereo unspecified), the cytotoxicity is 39.4% (inactive).
Take `O=C1NC(c2cccs2)Nc2ccccc21` (stereo unspecified): the cytotoxicity is 10.2% (inactive).
Turning to `COc1cccc(NC(=O)CC2C(=O)NC3CCCCC3N2C(=O)c2ccc(F)cc2)c1` (stereo unspecified), the cytotoxicity is -16.2% (inactive).
For the molecule `COC(=O)C1CC(=O)N(CCc2c[nH]c3ccccc23)C1` (stereo unspecified), the cytotoxicity was 2.6% (inactive).
In the case of `CCOC(=O)N1CCN(C(=O)CSc2nc3ccccc3c(=O)n2-c2ccccc2)CC1`, the cytotoxicity was 5.2% (inactive).
`CCN1C(=O)/C(=C2\C=Cc3ccccc3N2CC)OC1=S`: the cytotoxicity was 5.1% (inactive).
Take `O=c1cc(-c2ccccc2)c2ccccc2[nH]1`: the cytotoxicity was -2.5% (inactive).
`C/C=C/COC(=O)c1[nH]c2c(c1C)C(=O)CC(c1ccc(N(C)C)cc1)C2` (stereo unspecified): the cytotoxicity is -0.3% (inactive).
As for `CC(C)(C)c1ccc(C(=O)Nc2cnccn2)cc1`, the cytotoxicity is -0.1% (inactive).
As for `CC1=C(C)CC(C(=O)NCC(=O)c2ccccc2)C(C(=O)O)C1` (stereo unspecified), the figure is -5% (inactive); as for `CO/N=C/C(=N\Nc1ccc(C)cc1)C(=O)c1ccc(OC)cc1`, 53.7% (active).
Regarding `O=C(Cn1cnc2ccccc2c1=O)OCC(=O)c1ccc2c(c1)OCCO2`, the cytotoxicity was -7.6% (inactive).
In the case of `Cc1oc(-c2ccccc2F)nc1CN1CCC(C(=O)NCc2cccs2)CC1`, the cytotoxicity was -2.2% (inactive).
